Rows were chosen to be rich in hits. Some 12% of all compounds tested hit in one or more screens of this group.
JMJD2A Tudor inh: JMJD2A Tudor domain (human) inhibition. O75164. AlphaScreen JMJD2A-Tudor / H3K4me3 peptide binding. Potency, µM (series often up to 114 µM), for inactives: top-dose activity change, negative = inhibition, usual class: inhibitors. 390,000 tested, 4.4% active. AID 504339; further: on the % scale 0 is the no-effect control and ±100 the full control effect; nearly all actives have a fitted effect of over 50% in size
BAZ2B block: blocks human BAZ2B; Q9UIF8; 360,000 tested, 4.4% active; AlphaScreen BAZ2B-H3K14Ac peptide displacement; Potency, µM (titrated, usually from 114 µM), for the others: at the highest dose activity change, negative = inhibition, usual class: inhibitors; further: on the % scale 0 is the no-effect control and ±100 the full control effect; nearly all actives have a fitted effect of over 60% in size
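Compounds, titrated to a top concentration of 110 uM, were incubated 30 min at room temperature with preformed BAZ2B/acetyl-K14 H3 peptide complex (50 nM each). Proximity signal was measured by AlphaScreen after 20 min with beads.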
Sfp inh: inhibitors of Bacillus subtilis Sfp phosphopantetheinyl transferase | Q9F4F7 | Biochemical Sfp PPTase activity, qHTS | Potency, µM, without a hit: largest response in the series, negative = inhibition, most hits filed as inhibitors | 310,000 tested, 3.5% active | AID 1490;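 further: the enzyme is Sfp with the accession as filed and its product quenches rhodamine fluorescence; 0% = enzyme reaction without inhibitor and -100% = no enzyme wells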
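Step 1, compound plus 15 nM Sfp-PPTase, 15 min, room temperature. Step 2, add rhodamine-CoA (5 uM) and BHQ-2-YbbR (12.5 uM). Step 3, read 525/598 nm fluorescence at 0 and 30 min.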
G9a block: inhibitors of human histone lysine methyltransferase G9a; G9a H3K9 monomethylation, AlphaScreen, 2 h; Q96KQ7; 350,000 tested, 8.8% active; Potency, µM (series often up to 102 µM), without a hit: at the highest dose activity, negative = inhibition, actives largely listed as inhibitors; further: on the % scale 0 is the no-effect control and ±100 the full control effect; nearly all actives have a fitted effect of over 75% in size
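Compounds were preincubated with 20 nM G9a for 15 min, after which biotinylated H3K9 peptide (500 nM) and SAM (20 uM) started a 2 h room-temperature reaction. Monomethylated product was quantified by antibody-based AlphaScreen chemiluminescence.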
PLK1 PBD block: inhibitors of human PLK1 polo-box domain binding; Potency, µM, inactives show max response, negative = inhibition, hits mostly inhibitors; Plk1 PBD binding of FITC phosphopeptide, fluorescence polarization; 360,000 tested, 2.8% active; further: series mostly up to about 57 µM; on the % scale 0 is the no-effect control and ±100 the full control effect; nearly all actives have a fitted effect of over 65% in size
Target sequence (P53350 whole entry, looked up, the tested form may be a part): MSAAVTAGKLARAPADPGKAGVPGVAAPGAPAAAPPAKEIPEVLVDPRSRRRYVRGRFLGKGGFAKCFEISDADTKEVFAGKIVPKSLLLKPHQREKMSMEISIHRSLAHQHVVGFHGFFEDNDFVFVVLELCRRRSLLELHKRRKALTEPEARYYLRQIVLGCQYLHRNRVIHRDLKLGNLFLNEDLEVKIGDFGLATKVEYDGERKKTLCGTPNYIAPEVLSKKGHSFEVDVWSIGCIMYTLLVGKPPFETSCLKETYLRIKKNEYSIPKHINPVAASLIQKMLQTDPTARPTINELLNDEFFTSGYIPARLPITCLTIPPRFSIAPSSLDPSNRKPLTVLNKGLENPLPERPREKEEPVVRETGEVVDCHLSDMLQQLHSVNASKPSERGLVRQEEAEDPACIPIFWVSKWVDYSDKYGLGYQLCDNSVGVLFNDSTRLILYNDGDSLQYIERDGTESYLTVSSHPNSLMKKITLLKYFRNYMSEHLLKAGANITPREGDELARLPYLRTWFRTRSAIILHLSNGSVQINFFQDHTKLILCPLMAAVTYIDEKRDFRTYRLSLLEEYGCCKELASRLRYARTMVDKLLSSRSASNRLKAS
HP1b binding inh: HP1-beta chromodomain-methylated histone interaction inhibition; P83916; AlphaScreen HP1-beta / biotin-H3K9me3 peptide binding; Potency, µM (titrated, usually from 114 µM), without a hit: at the highest dose activity change, negative = inhibition, usual class: inhibitors; 390,000 tested, 0.56% active; further: nearly all actives have a fitted effect of over 70% in size
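AlphaScreen: HP1-beta (50 nM) preformed 30 min with biotin-H3(1-18)K9me3 peptide (50 nM) in PBS pH 7.4, 0.01% Tween-20. Compound added for 30 min at RT, then streptavidin donor/nickel chelate acceptor beads (10 ug/mL) for 30 min.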
Starred values were filed as active, the others as inactive; [ ] = remark or other dose. The call rests on the fitted dose curve; in most records, active means well fitted curve in the direction sought with a large enough effect; inconclusive means small, poorly fitted or top-dose-only effect, or another doubt; inactive means no such curve, though single readings can be large; an effect the other way counts as inactive or inconclusive. Potency means the concentration at half of the fitted maximal effect.

Results for Cc1ccc(-c2cc(-c3ccco3)c(C#N)c(=O)[nH]2)cc1 ?
JMJD2A Tudor inh: 79µM*; BAZ2B block: 50µM*; Sfp inh: inconclusive; G9a block: -132%[59 µM]; PLK1 PBD block: -22%; HP1b binding inh: 17%

What do the screens show for `CCS(=O)(=O)Nc1ccc(C(=O)CC2(O)C(=O)Nc3ccc(Br)cc32)cc1` (centres undefined)?
JMJD2A Tudor inh: 18%[11.4 µM]; BAZ2B block: -20%; Sfp inh: 11%; G9a block: -23%; PLK1 PBD block: 21µM*; HP1b binding inh: 4%

What do the screens show for `COc1ccc(OC)c(C(=O)CSc2nnc(Cc3cccs3)n2C)c1`?
JMJD2A Tudor inh: -6%; BAZ2B block: 8%; Sfp inh: 45µM*; G9a block: -16%[59 µM]; PLK1 PBD block: -5%; HP1b binding inh: 38%

What do the screens show for `COc1ccc(/C=N/Nc2nc(C(=O)O)cs2)cc1`?
JMJD2A Tudor inh: inconclusive; BAZ2B block: 45µM*; Sfp inh: inconclusive; G9a block: 40µM*; PLK1 PBD block: inconclusive; HP1b binding inh: 34%

How did O=C(Nc1nc(-c2cc3ccccc3oc2=O)cs1)c1ccco1 do in these assays?
JMJD2A Tudor inh: -30%; BAZ2B block: inconclusive; Sfp inh: -20%; G9a block: 35µM*; PLK1 PBD block: -18%; HP1b binding inh: 27%

What do the screens show for `COc1ccc(C(=O)CCN2CCN(c3ccc(OC)cc3)CC2)cc1`?
JMJD2A Tudor inh: -31%; BAZ2B block: inconclusive; Sfp inh: -3%; G9a block: 40µM*; PLK1 PBD block: -24%; HP1b binding inh: 9%

How did Cc1ccc(OCC(=O)Nc2nnc(S(=O)(=O)N3CCC(C)CC3)s2)cc1 do in these assays?
JMJD2A Tudor inh: inconclusive; BAZ2B block: inconclusive; Sfp inh: 12%; G9a block: 50µM*; PLK1 PBD block: -28%; HP1b binding inh: 14%[57 µM]

Results for CCCN(C(=O)c1ccc2c(=O)n3c(nc2c1)CCCCC3)c1cccc(Cl)c1 ?
JMJD2A Tudor inh: -23%; BAZ2B block: -3%; G9a block: -4%[59 µM]; HP1b binding inh: 5%

How did CN(C)C=Nc1nonc1-c1ncn[nH]1 do in these assays?
JMJD2A Tudor inh: 2.5µM*; BAZ2B block: -10%; Sfp inh: inconclusive; G9a block: 22µM*; PLK1 PBD block: -6%; HP1b binding inh: 10%

What do the screens show for `CCOc1ccc(C(=O)NCc2ccc3c(c2)CCN3C(=O)c2ccc(Cl)cc2)cc1`?
JMJD2A Tudor inh: -6%; BAZ2B block: -16%; G9a block: -3%[59 µM]; HP1b binding inh: 38%

Results for c1csc(CNc2ncncc2-c2ccc3c(c2)OCO3)c1 ?
Sfp inh: -26%

Results for CCS(=O)(=O)N1Cc2ccccc2CC1C(=O)N1CCN(c2ccccc2)CC1 (centres undefined) ?
JMJD2A Tudor inh: 25µM*; BAZ2B block: 50µM*; Sfp inh: -4%; G9a block: 2%[2.33 µM]; PLK1 PBD block: -15%; HP1b binding inh: inconclusive

What do the screens show for `COC(=O)c1c(-c2cccc(OC)c2)csc1N`?
JMJD2A Tudor inh: -24%; BAZ2B block: inconclusive; Sfp inh: 56µM*; G9a block: 40µM*; PLK1 PBD block: inconclusive; HP1b binding inh: -17%

What do the screens show for `Cc1ccccc1-n1c(C)nnc1SCc1cc(=O)oc2ccc3ccccc3c12`?
JMJD2A Tudor inh: inconclusive; BAZ2B block: -19%; Sfp inh: 79µM*; G9a block: inconclusive; PLK1 PBD block: -14%; HP1b binding inh: 17%

How did CC(=O)Nc1cccc(/C(C)=N/NS(=O)(=O)c2ccccc2)c1 do in these assays?
JMJD2A Tudor inh: -8%; BAZ2B block: -19%; Sfp inh: 13%; G9a block: -44%; PLK1 PBD block: -9%; HP1b binding inh: 37%

What do the screens show for `COc1ccccc1NC(=O)NC1CCCCCCC1`?
JMJD2A Tudor inh: -11%; BAZ2B block: -10%; Sfp inh: 8%; G9a block: -2%; PLK1 PBD block: 0%; HP1b binding inh: 29%

What do the screens show for `Cc1cccc(NC(=O)C(C)SCc2nc3sc4c(c3c(=O)[nH]2)CCCC4)n1` (centres undefined)?
JMJD2A Tudor inh: -19%; BAZ2B block: 1%; G9a block: 56µM*; PLK1 PBD block: -22%; HP1b binding inh: 30%

How did CC(=O)C1=C(O)C(=O)N(c2ccccn2)C1c1ccc(Cl)cc1 (centres undefined) do in these assays?
JMJD2A Tudor inh: -3%; BAZ2B block: 10%; Sfp inh: 13%; G9a block: -14%; PLK1 PBD block: -8%; HP1b binding inh: 11%

What do the screens show for `Cc1cc(C)cc(N(CC(=O)Nc2ccc(C(F)(F)F)cc2)S(=O)(=O)c2c(C)[nH]c(=O)[nH]c2=O)c1`?
JMJD2A Tudor inh: -26%; BAZ2B block: -22%; Sfp inh: 21%; G9a block: 25µM*; PLK1 PBD block: -24%; HP1b binding inh: 6%[57 µM]

Results for N#Cc1cc(-c2ccccc2)nc(Oc2ccccc2)n1 ?
JMJD2A Tudor inh: 88%; BAZ2B block: 87%; Sfp inh: -9%; G9a block: 109%; PLK1 PBD block: -5%; HP1b binding inh: 181%

How did COc1cccc(NC2C=CS(=O)(=O)C2)c1 (centres undefined) do in these assays?
JMJD2A Tudor inh: -13%; BAZ2B block: 8%; Sfp inh: 15%; G9a block: -1%[59 µM]; PLK1 PBD block: 5%; HP1b binding inh: 21%

How did O=C1CCCC=C1[C@H](O)c1ccc([N+](=O)[O-])cc1 do in these assays?
Sfp inh: 1%

Results for CCOc1ccc(/C=C2\CCC(C3CCCC3)C2=O)cc1 (centres undefined) ?
JMJD2A Tudor inh: 5%; BAZ2B block: 3%; Sfp inh: 3%; G9a block: -6%; PLK1 PBD block: -1%; HP1b binding inh: 24%

How did O=C(c1ccc(F)cc1)C1CCN(S(=O)(=O)c2ccccc2)CC1 do in these assays?
JMJD2A Tudor inh: -7%; BAZ2B block: 15%; Sfp inh: -2%; PLK1 PBD block: -3%; HP1b binding inh: 37%

What do the screens show for `Cc1ccc2c(c1)N(CC(=O)NC1CCCC1)C(=O)c1cccnc1O2`?
JMJD2A Tudor inh: -1%; BAZ2B block: 14%; Sfp inh: 5%; PLK1 PBD block: -2%; HP1b binding inh: 49%

Results for CC(Sc1nc2ccccc2s1)C(=O)c1c(N)n(C)c(=O)n(C)c1=O (centres undefined) ?
JMJD2A Tudor inh: -5%; BAZ2B block: -16%; Sfp inh: 10%; G9a block: inconclusive; PLK1 PBD block: -2%; HP1b binding inh: 41%

What do the screens show for `Cc1nc(C(F)(F)F)ccc1C(=O)N1CCC(C)(C(=O)NS(=O)(=O)C2CC2)C1` (centres undefined)?
PLK1 PBD block: -3%

What do the screens show for `COc1ccc(C(=O)Nc2ccc(N3CCN(C)CC3)cc2)cc1OC`?
JMJD2A Tudor inh: -13%; BAZ2B block: -1%; Sfp inh: 13%; PLK1 PBD block: -6%; HP1b binding inh: 24%

Compound activity from PubChem BioAssay.
